# The whole screen tested about 410,000 compounds, of which about 18,000 (4.4%) were called active. Not shown: some 7% with an inconclusive outcome. The full list was thinned out, with actives kept by preference. A number with no mark means an inactive call. Cut-off read from the data, not from the text of the source: active = activity change below about -60%; inconclusive = no clear call, values can overlap the other calls; inactive = above about -39%.
# Assay: qHTS Assay for inhibitors of the human cytomegalovirus (HCMV)
# Settings: HFF cells, HCMV-luciferase reporter, 72 h; at 57.5 µM; active compounds read low
# Summary of the method: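 Compounds were evaluated in HFFs infected with an HCMV luciferase reporter virus (MOI 1 PFU/cell). Luciferase in lysates collected 72 h post infection served as the replication measure.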
# % is set by controls: 0 for no effect and ±100 for the full control effect.
row,Structure (SMILES),"activity change, negative = inhibition"
1,COc1ccc(NC(=O)Cn2c(=O)n(CCC(C)C)c(=O)c3cccnc32)cc1Cl,-4.37%
2,COc1ccc(CNC(=O)c2cc3c(-c4ccccc4F)nn(C)c3s2)c(OC)c1,-64.7% (active)
3,O=C(CSc1nnc(CNC(=O)c2ccccc2)n1-c1ccc(F)cc1)Nc1ccccc1F,-5.45%
4,O=C(C1CC1)N1CCc2cc(Br)cc(S(=O)(=O)N3CCN(c4ccccc4F)CC3)c21,6.64%
5,COc1ccccc1C1CCN(C(=S)Nc2ccc(Br)cc2)CC1,2.47%
6,COc1cn(CC(=O)Nc2cccc(C)c2C)c(CN2CCCCC2)cc1=O,6.56%
7,CC(C)CN(Cc1c(O)ccc2c(=O)c(-c3ccccc3)coc12)CC(C)C,-72.9% (active)
8,C/C(=N\Nc1ccc([N+](=O)[O-])cc1)c1ccc(-n2nncc2C(C)(C)C)cc1,-14.8%
9,Nc1nnn(CC(=O)N/N=C/c2ccccc2)n1,-9.02%
10,COc1ccc(-c2nc3ccccc3s2)cc1NC(=O)COc1ccccc1C,47.9%
11,COc1ccc(-n2c(=O)c3c(c4cc(OC)ccc4n3C)n(Cc3cccc(C)c3)c2=O)cc1,-5.82%
12,COc1cccc(/C=C/c2ccc3ccccc3n2)c1OC(C)=O,-95.1% (active)
13,CCOc1ccc2oc(C(=O)N(CC)CC(=O)Nc3ccc(NC(C)=O)cc3)c(C)c2c1,-18.7%
14,Cc1nn(CC(=O)NCCc2ccccc2)c(=O)c2c1sc1ccccc12,0.0704%
15,Cc1ccc(C)c(N2CCN(C(=O)CCCCCn3c(=S)[nH]c4ccc(N5CCOCC5)cc4c3=O)CC2)c1,-88.3% (active)
16,CC(/C=C/c1ccco1)=N/NC(=O)C1COc2ccccc2O1 (centres undefined),27.4%
17,CCC(=O)/C=C1\Sc2ccccc2N1CC,-68.7% (active)
18,Cc1ccc(CNC(=O)CCc2c(C)nc3nc(CNC(=O)OC(C)(C)C)nn3c2C)cc1,-10.3%
19,CN(C(=O)CN1C(=O)S/C(=C\c2ccccc2F)C1=O)C1CCS(=O)(=O)C1 (centres undefined),-18.9%
20,CC1CCN(S(=O)(=O)c2ccc3c(c2)N(CC(=O)NCc2ccccc2Cl)C(=O)CO3)CC1,15.7%
21,Cn1c(=O)n(C)c2cc(C(=O)Nc3ccc4c(c3)OCO4)ccc21,-96.3% (active)
22,CCc1ccc(NC(=O)c2cc(S(=O)(=O)N3CCCC(C)C3)cn2C)cc1 (centres undefined),-13.1%
23,Cn1cnc(C(F)(F)F)c1-c1ccc([N+](=O)[O-])cc1,-9.95%
24,CCC1OC(c2ccc([N+](=O)[O-])cc2)=Nc2ccccc21 (centres undefined),13.9%
25,Cc1nn2c(=O)cc(COC(=O)c3ccccc3NC(=O)COc3ccccc3C)nc2s1,31.1%
26,NS(=O)(=O)c1ccc(CCNC(=O)CN2C(=O)c3ccccc3S2(=O)=O)cc1,-13%
27,COc1ccccc1NC(=O)C(=O)c1cc(C)n(-c2ccccc2F)c1C,-34.6%

row,Structure (SMILES),"activity change, negative = inhibition"
1,O=C(CN(Cc1ccccc1)C(=O)CCC(=O)Nc1ccccn1)NCCc1ccccc1,18.2%
2,Cn1cnnc1Sc1ccc(CN2CCN(C3CCCC3)C(CCO)C2)o1 (centres undefined),-68.7% (active)
3,O=C(Nc1ccc2nc(SCC(=O)N3CCCc4ccccc43)sc2c1)c1ccc(F)cc1,-5.14%
4,Cc1ccc(NC(=O)c2ccc3[nH]c(C)cc(=O)c3c2)c(C)c1,-8.34%
5,Cn1c(=O)c2c(SCC(=O)N3CCc4ccccc43)nc(-c3ccc(Cl)cc3)nc2n(C)c1=O,17.9%
6,COc1ccccc1CNC(=O)NCc1noc2ccc(C)cc12,-4.73%
7,N#Cc1nc(/C=C/c2ccc(F)cc2)oc1NCc1ccc(F)cc1,-13.8%
8,COc1ccc(-c2cc(=O)oc3cc(OC(C)C(=O)Nc4ccc(CN5CCOCC5)cc4)ccc23)cc1 (centres undefined),-70.7% (active)
9,COc1cccc(-n2c(SCC(=O)c3c[nH]c4ccccc34)nc3ccccc3c2=O)c1,-93.8% (active)
10,CC(C)Nc1ncnc2c1ncn2[C@H]1CN(Cc2ccncc2)C[C@@H](CO)O1,23.6%
11,COc1ccccc1CC(=O)Nc1ccc(S(=O)(=O)N2CCCC2)cc1,-14.7%
12,OC[C@@H]1CN(Cc2cccs2)C[C@H](n2cnc3c(Nc4ccccc4)ncnc32)O1,-28.3%
13,CCN(CC)c1ccc(/C=N/NC(=O)c2cnccn2)c(O)c1,-98.7% (active)
14,O=C(c1cccc(Br)c1)N1CCN(Cc2cc(=O)n3nc(-c4ccccc4)sc3n2)CC1,-19.8%
15,CC(=O)Nc1cc(C(=O)NCc2ccc(F)cc2Cl)ccc1Sc1ccc(Cl)cc1,5.5%
16,CCCCN1C(=O)c2[nH]nc(-c3ccccc3O)c2C1c1cccc(OCc2ccccc2)c1 (centres undefined),-19%
17,CCN1CCN(c2ncc3c(n2)CC(c2ccccc2O)CC3=O)CC1 (centres undefined),-2.14%
18,CCOC(=O)c1ccc(N2C(=O)c3[nH]nc(-c4ccccc4)c3C2c2ccc(C(C)C)cc2)cc1 (centres undefined),-27.7%
19,CCOC(=O)c1oc2ccc(S(=O)(=O)n3nc(-c4ccccc4OC)cc3N)cc2c1C,0.413%
20,CSc1ncnc2c1ncn2CCCNCc1ccco1,11.8%
21,CCOC(=O)c1c(SCC(=O)Nc2cccc(C)c2C)nc(=O)[nH]c1C,-0.768%
22,CCOc1ccccc1NC(=O)CCn1cnnn1,-4.13%
23,Cc1cc(C(=O)COc2ccccc2[N+](=O)[O-])c(C)n1-c1cccc(S(=O)(=O)N2CCOCC2)c1,-89.3% (active)
24,CCOc1ccccc1NC(=O)c1ccc2c(c1)CCN2S(=O)(=O)c1ccc(C)cc1,18.6%
25,O=S(=O)(NCCS(=O)(=O)N1CCN(c2ccccc2)CC1)c1ccc(Cl)cc1,-35.4%
26,Cc1ccc(Cl)cc1N(C)C(=O)Cn1nc(Cc2cccnc2)c2ccccc2c1=O,-61.7% (active)
27,C[C@H]1CN([C@@H](C)CO)C(=O)CCCn2cc(nn2)CO[C@@H]1CN(C)S(=O)(=O)c1ccccc1C#N,-5.79%

# Reference: PubChem BioAssay AID1259415 (National Center for Advancing Translational Sciences (NCATS), 2018)
